Among all 1,400 compounds or so, about 1,300 (93%) were called active. No stated cut-off is given here; in the data, active means inhibition above about 7%; inactive means the rest. So high a share suggests a set chosen from earlier hits. Only a sample is shown.
These molecules were tested on methionyl-tRNA synthetase (Trypanosoma brucei brucei) (assay: T. brucei MetRS inhibitors, confirmation, biochemical, luminescence (AID 624412)). Conditions: T. brucei MetRS enzyme, luminescence (ATP depletion); at 11.9 µM; active compounds read high.

SMILES	inhibition
O=C(CSCC(=O)Nc1cccc([N+](=O)[O-])c1)Nc1ccccc1	17% (active)
O=S(=O)(c1ccc(Br)cc1)N1CCC(c2nc3ccccc3[nH]2)CC1	20.5% (active)
Cc1ccc(S(=O)(=O)c2c[nH]c3ccc(Cl)cc3c2=O)cc1	85.2% (active)
COC(=O)/C(=C\Nc1ccccc1)NC(=O)c1ccc(Cl)cc1Cl	78% (active)
Cc1ccc(-c2cnc(C(O)c3cc(Cl)cc(Cl)c3)[nH]2)cc1 (stereo not drawn)	63.9% (active)
O=C(NNC(=O)c1ccc(-n2cncn2)c([N+](=O)[O-])c1)c1ccccc1	50.4% (active)
COc1ccc(CCn2ccc(O)c(Cc3ccc(Cl)cc3Cl)c2=O)cc1OC	11.8% (active)
c1ccc2cc3[nH]c(CN4CCCCC4)nc3cc2c1	18.2% (active)
Cc1c(CN2CCC(CO)(CCOc3ccccc3)CC2)[nH]c2ccc(Cl)cc12	19% (active)
OCCNc1nc2ccccc2n1-c1ncnc2sc3c(c12)CCC3	29.7% (active)
O=C(Nc1ccc(Cl)cc1)N1CCc2[nH]c3ccccc3c2C1	20.4% (active)
Cc1cc(C)cc(NC(=O)N(C)Cc2ccccc2)c1	3.08% (inactive)
O=C(Cn1c2[n+](c3ccc(C(F)(F)F)cc31)CCCCC2)Nc1c(F)cccc1F	29.8% (active)
O=C(Cn1c(NCCO)nc2ccccc21)c1ccc(Cl)cc1Cl	5.98% (active)
CC(=N\NC(=O)c1cc(Br)ccc1O)/C(=N/O)C(=O)Nc1ccccc1	18.2% (active)
O=C(Cc1ccc(S(=O)(=O)N2CCOCC2)s1)Nc1ccc(Br)c(C(F)(F)F)c1	33.2% (active)
Cc1ccc(S(=O)(=O)c2c[nH]c3ccc(C)cc3c2=O)cc1	45.7% (active)
CN(C(=O)CSc1nnc(Nc2ccccc2)s1)C1CCS(=O)(=O)C1 (stereo not drawn)	12.5% (active)
O=S(=O)(NCc1ccc(Cl)cc1Cl)c1cccs1	33.5% (active)
COC(=O)CN1C(=S)N(c2ccccc2)C(=O)C1CC(=O)Nc1ccc(Cl)cc1 (stereo not drawn)	27.5% (active)
CCCCCn1nnnc1-c1nc2cc3ccccc3cc2[nH]c1=O	42.4% (active)
Cc1ccccc1OCC(=O)NNC(=O)c1ccc(-n2cncn2)c([N+](=O)[O-])c1	24.7% (active)
Clc1ccc(-c2cc(C3CCNCC3)[nH]n2)c(Cl)c1	52.6% (active)

SMILES	inhibition
O=[N+]([O-])c1ccc(N2CCN(c3ccc(O)cc3)CC2)c(Cl)c1	10.9% (active)
NC1=NC(=O)S/C1=C\c1ccc(O)cc1	40.1% (active)
O=C(O)CCn1c(O)c(C=C2N=c3ccccc3=N2)sc1=S	42.3% (active)
CCCCN(C)Cc1c(C)[nH]c2ccc(Cl)cc2c1=O	67.1% (active)
CCCCN1C[C@H](c2ccc(Br)cc2)[C@@H](CC(=O)Nc2ccc(Br)cc2)C1=O	62.2% (active)
O=C(CSc1nc2ccccc2[nH]1)N/N=C/C=C\c1ccccc1[N+](=O)[O-]	21.7% (active)
CCN1CCCC1CNc1ncnc2c1[nH]c1ccc(F)cc12 (stereo not drawn)	53.7% (active)
Cc1ccc(S(=O)(=O)N(C)C)cc1NC(=O)c1ccc(-n2cncn2)c([N+](=O)[O-])c1	69.4% (active)
COc1ccc(NC(=O)C(NC(C)=O)C(=O)NCc2ccccc2Cl)cc1 (stereo not drawn)	17.9% (active)
O=C(NCCN1CCOCC1)c1ccccc1N1C(=O)[C@@H]2Cc3c([nH]c4ccccc34)C(c3cccc(Cl)c3)N2C1=O (stereo partly drawn)	18.1% (active)
CCO[C@@H]1OC(C(=O)NCc2nc3ccccc3[nH]2)=C[C@H](C2CCCCC2)[C@H]1CCCO	48.9% (active)
O=C(NCC(O)c1nc2ccccc2[nH]1)c1ccc(Br)cc1 (stereo not drawn)	31.1% (active)
CC(=O)c1ccc(NC(=O)c2ccc(-n3cncn3)c([N+](=O)[O-])c2)cc1	72% (active)
Cc1ccc(NC(=O)C(C)c2cccc(C(=O)c3ccccc3)c2)cc1 (stereo not drawn)	85.5% (active)
Fc1ccc(NC(=S)N2CCc3[nH]c4ccccc4c3C2)cc1	35.4% (active)
OC(c1cc(Cl)cc(Cl)c1)c1ncc(-c2ccccc2C(F)(F)F)[nH]1 (stereo not drawn)	91.3% (active)
O=C(OCc1nc2ccccc2[nH]1)C1CCCCC1	27.3% (active)
COc1ccc(-c2[nH]ncc2/C=N/NC(=O)c2cc(Br)ccc2O)c(OC)c1	12.1% (active)
Clc1ccccc1SCc1nc2ccccc2[nH]1	10.1% (active)
O=C(O)c1ccc(NS(=O)(=O)c2ccc3c(c2)C(=O)c2cc(S(=O)(=O)Nc4ccc(C(=O)O)cc4)ccc2-3)cc1	13.4% (active)
O=C(Nc1ccccc1)Nc1nnc(COc2ccccc2F)s1	30.4% (active)
O=C(Nc1cccc([N+](=O)[O-])c1)N1CCc2ccccc2C1	25.6% (active)
O=C(NCc1cccc(CNC(=O)Nc2cccc(O)c2)c1)Nc1cccc(O)c1	17.5% (active)

SMILES	inhibition
c1ccc(CN=C2Nc3ccccc3CS2)nc1	22% (active)
CC(C)OCCCNc1ncnc2c1[nH]c1ccc(F)cc12	95.6% (active)
Cc1ccc(N2C(=O)CC(NCc3ccc4c(c3)OCO4)C2=O)cc1Cl (stereo not drawn)	98.5% (active)
COc1ccc(OCC(O)CNC(=O)Nc2ccc(Cl)cc2)cc1 (stereo not drawn)	78% (active)
Oc1[nH]c2ccc(Br)cc2c1N=Nc1nn[nH]n1	14.6% (active)
O=C(CC(=O)Nc1ccc(Cl)c(Cl)c1)N/N=C/c1ccc(O)cc1	17.2% (active)
CSc1nsc(NC(=O)Nc2ccccc2)n1	39.8% (active)
COc1ccccc1-n1c(SCC(=O)Nc2ccc(Cl)cc2)nc(O)c(Cc2ccccc2)c1=O	77.2% (active)
O=C(NNc1cc(Cl)cc(Cl)c1)c1c(F)cccc1Cl	66.4% (active)
O=C(Nc1ccc(S(=O)(=O)Nc2ncccn2)cc1)c1cncc(Br)c1	2.54% (inactive)
c1ccc2cc3c(NCCN4CCOCC4)ccnc3cc2c1	50.4% (active)
CCCCCCCC[n+]1cccc(C(=O)N2c3c(nc(N)[nH]c3=O)NC(C)C2C)c1 (stereo not drawn)	29.2% (active)
NS(=O)(=O)c1ccc(CCNC(=O)Nc2ccc(Cl)cc2)cc1	37.4% (active)
Cn1c(CCCOc2ccc(Cl)cc2Cl)n[nH]c1=S	12.2% (active)
CCN(CC)C(=O)C(=O)c1cn(CC(=O)NCc2ccc3c(c2)OCO3)c2ccccc12	79.4% (active)
CN(C(=O)CSc1nnc(-c2c[nH]c3ccccc23)o1)C1CCS(=O)(=O)C1 (stereo not drawn)	21.9% (active)
S=c1[nH]nc(CSCc2ccc(Cl)cc2Cl)n1-c1ccccc1	13.2% (active)
O=C(/C(=N\O)n1cncn1)c1ccc(Br)cc1Br	18.3% (active)
Cc1ccc(O)c(CNc2nc3ccccc3[nH]2)c1	85.4% (active)
Cc1ccc(CNC(=O)CSc2nnc3c(n2)[nH]c2ccc(F)cc23)cc1	78% (active)
CC(C)(C)c1ccc(/C=C2\SC(=O)N=C2N)cc1	50.9% (active)
O=C1CCCN1CCCNc1ncnc2c1[nH]c1ccccc12	55.3% (active)
